# High-throughput results deposited in PubChem by National Center for Advancing Translational Sciences (NCATS).
# HT1080-NT tox: qHTS for induction of synthetic lethality in tumor cells producing 2HG: qHTS for the HT-1080-NT fibrosarcoma cell line; HT-1080-NT fibrosarcoma viability, CellTiter-Glo ATP luminescence, 48 h; Potency, µM (top dose mostly 46.1 µM), for inactives: at the highest dose activity, negative = less viability, most hits filed as cytotoxic; 1.6% of 360,000 active; AID 686970, 2013;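 also: NT is the 2HG producing partner of a matched IDH1 knockdown line; 0% = DMSO-treated cells and -100% = media-only wells without cells; nearly all actives have a fitted effect of over 55% in size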
#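 HT-1080-NT fibrosarcoma cells (2HG-overproducing), 750 cells/well in RPMI with 5% FBS, dosed after 2 h and incubated 48 h at 37C. CellTiter-Glo luminescence normalized to DMSO and no-cell wells; concentration-response curves fitted and classed.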
# TGFb SMAD3 inh: qHTS for Inhibitors of TGF-b | HepG2 CAGA-GFP TGF-b/SMAD3 reporter, GFP fluorescence, 18 h; TGF-beta stimulated, 500 pg/mL final | Potency, µM (top dose mostly 46.1 µM), for the others: at the highest dose activity, negative = inhibition, hits mostly inhibitors | 1.2% of 410,000 active; also: % is scaled to controls: 0 for no effect and ±100 for the full control effect; nearly all actives have a fitted effect of over 65% in size
#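 Smad-responsive CAGA-GFP expression was quantified in HEPG2 cells exposed to compounds and 500 pg/mL final TGF-beta for 18 h at 37 degrees C; unstimulated wells defined full inhibition.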
# KB-3-1 cytotox: qHTS assay for MDR1-selective chemotherapeutics: Primary screen using the parental adenocarcinoma cell KB-3-1; Potency, µM (highest dose often 46.1 µM), usual class: cytotoxic; KB-3-1 viability, CellTiter-Glo ATP luminescence, 72 h; 1.4% of 400,000 active; also: % is scaled to controls: 0 for no effect and ±100 for the full control effect; nearly all actives have a fitted effect of over 60% in size
#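 Parental KB-3-1 adenocarcinoma cells in phenol-red-free DMEM with 10% FBS were pin-treated with compounds at several concentrations, incubated 72 h at 37 °C, and viability read by CellTiter-Glo luminescence; concentration-effect curves were fitted after normalization.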
# KB-V1 cytotox: qHTS assay for MDR1-selective chemotherapeutics: Primary screen using the drug-selected MDR subline cells KB-V1; Potency, µM (top dose mostly 46.1 µM), hits mostly cytotoxic; 3.4% of 400,000 active; KB-V1 MDR cells viability, CellTiter-Glo, 72 h; also: % is scaled to controls: 0 for no effect and ±100 for the full control effect; nearly all actives have a fitted effect of over 60% in size
#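 KB-V1, DMEM (no phenol red) + 10% FBS; cpd pin-transferred, titration series; 72 h, 37 degrees C; CellTiter-Glo, luminescence. Data normalized, curve-fit.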
# HepG2 tox: qHTS for Inhibitors of TGF-b: Cytotox Counterscreen; HepG2 CAGA-GFP viability, ATP luminescence, 18 h; Potency, µM (highest dose often 46.1 µM), for the others: at the highest dose activity change, negative = cytotoxicity, hits mostly cytotoxic; 0.76% of 410,000 active
#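 CellTiter-Glo luminescence gave cytotoxicity after 18 hours at 37 degrees C. The cells were HepG2 CAGA-GFP in 1% FBS DMEM, stimulated with 500 pg/mL TGF-beta after compound addition. %Activity was normalised to no-cell wells (complete cell-killing) and DMSO (no toxicity), and curves were fitted and classified.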
# HT1080 IDH1KD tx: qHTS for induction of synthetic lethality in tumor cells producing 2HG: qHTS for the HT-1080-IDH1KD cell line; 2% of 360,000 active; HT-1080 IDH1 knockdown viability, ATP luminescence, 48 h; AID 686971, 2013; Potency, µM (series often up to 46.1 µM), for inactives: at the top dose activity, negative = toxicity, most hits filed as cytotoxic;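 also: 0% = DMSO wells and -100% = cell-free medium wells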
#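 Viability of IDH1-knockdown HT-1080 fibrosarcoma cells was assessed by CellTiter-Glo after 48 h at 37 °C with titrated compound; concentration-effect curves were classified by fit quality and response size.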
# * = called active by the depositor; i = inactive; ? = inconclusive; · = no result given; [ ] = remark or other dose. Compounds with a hit are over-represented: about 6.6% of the library has one in this group of screens. Calls follow the shape of the dose curve; as a rule, active = well fitted curve in the direction sought with a large enough effect; inconclusive = small, poorly fitted or top-dose-only effect, or another doubt; inactive = no such curve, though single readings can be large; an effect the other way counts as inactive or inconclusive. Potency is read from the fitted curve at half-maximal effect.
SMILES,HT1080-NT tox,TGFb SMAD3 inh,KB-3-1 cytotox,KB-V1 cytotox,HepG2 tox,HT1080 IDH1KD tx
CCNC(=S)NNC(=O)c1cc(-c2ccc(OCC)cc2)nc2ccccc12,3.5µM*,20%,?,i,7.9µM*,5µM*
CCCCOC(=O)n1c(SCC(=O)N(C)C)nc2ccccc21,-1%,-5%,i,16µM*,0%,4%
CNC(C)C#Cc1c(-c2cc(OC)c(OC)c(OC)c2)noc1C (centres undefined),-16%,?,i,?,-34%,-2%
Cc1ccc(-n2nc3c(=O)n(C(C)C(=O)NCc4ccc(OC(C)C)cc4)nc(C)c3c2C)cc1 (centres undefined),·,?,·,·,-36%,·
CC(NC(=O)Cn1ncc(Cl)c(Cl)c1=O)C12CC3CC(CC(C3)C1)C2 (centres undefined),18µM*,-5%,6.5µM*,?,3%,10µM*
COC(=O)c1sc2cccc(F)c2c1S(=O)(=O)N1CCN(c2ccc(C)cc2C)CC1,·,-15%,i,i,-38%,·
O=c1[nH]c(CN2CCCC2)nc2sc3c(c12)CCC3,0%,-3%,i,?,-1%,0%
CCCn1nnc(NC(=O)C(C)Oc2ccc(Cl)cc2Cl)n1 (centres undefined),0%,?,i,?,-3%,3%
Cc1ccc(CNC(=O)Cc2c(C)c3c(cc(C)c4c(C)coc43)oc2=O)cc1,·,-5%,·,·,-8%,·
C=CCn1c(SCc2c(C)noc2C)nc2sc3c(c2c1=O)CCCC3,-19%[9.24 µM],7%,18µM*,23µM*,-19%,?
Cn1cc(C2=C(c3cn(CCCSC(=N)N)c4ccccc34)C(=O)NC2=O)c2ccccc21,·,0.71µM*,4.1µM*,?,2µM*,·
Cn1nc(C(=O)Nc2cc(F)ccc2F)c2c1-c1ccccc1SC2,·,8%,·,·,-24%,·
Cc1ccc(NC(=O)Cn2c(-c3ccc4c(c3)OCO4)cn(-c3ccccc3)c2=O)cc1,·,?,i,i,-21%,·
Nc1nc2ccccc2n1/N=C/c1ccc(-c2ccccc2)o1,-14%,?,?,21µM*,-63%,-11%
Cc1c(Cl)cccc1NC(=O)CN1C(=O)COc2ccc(S(=O)(=O)Nc3ccccc3)cc21,·,10µM*,i,i,-20%,·
CCC(=O)NC(c1ccc(C)cc1)c1cc(Cl)c2cccnc2c1O (centres undefined),·,?,?,?,2%,·
COCC(=O)O[C@]1(CCN(C)CCCc2nc3ccccc3[nH]2)CCc2cc(F)ccc2[C@@H]1C(C)C,?,13µM*,?,15µM*,11µM*,?
Cc1cccc2cc3c(nc12)SC(=NCC1CCCO1)N(Cc1ccco1)C3 (centres undefined),5.8µM*,?,i,i,-83%,10µM*
O=C1C=CC(=O)N1c1ccc2c(c1)Cc1cc(F)ccc1-2,23%,-6%,i,i,0%,-8%
c1ccc(CN2CCN(c3ncccn3)CC2)cc1,16%,0%,i,i,4%,13%
CCCN(Cc1cc2cccc(C)c2[nH]c1=O)C(=O)c1cccc(Cl)c1,·,-14%,i,i,-21%,·
Cc1nc(-n2nnc3ccccc32)c2c3c(sc2n1)CCCC3,-1%,-5%,?,13µM*,-11%,?
CC1(C(=O)Nc2cccc(Oc3ccccc3)c2)Cc2c(-c3ccc4c(c3)OCO4)ccnc2O1 (centres undefined),?,?,4.6µM*,5.8µM*,-2%,?
COc1ccc(NC(=O)c2sc(=O)n(Cc3ccc4ccccc4c3)c2C)cc1OC,-20%,?,i,?,4%,?
O=C(Nc1cccc(Br)c1)Nc1nc2c(s1)CCCCCC2,·,11µM*,i,?,-18%,·
SMILES,HT1080-NT tox,TGFb SMAD3 inh,KB-3-1 cytotox,KB-V1 cytotox,HepG2 tox,HT1080 IDH1KD tx
CC(=O)C1=C(c2ccc(Br)cc2)C(=O)c2ccccc2C1=O,13µM*,?,?,7.3µM*,-99%,13µM*
COc1ccc(C(=O)CSc2cc(C)nc3nc(C)nn23)cc1OC,16µM*,-27%,i,?,-33%,11µM*
COC(=O)c1ccccc1NC(=O)CSc1c2c(nc3ccc(Cl)cc13)CCCC2,·,-27%,·,·,-14%,·
C/C(Cn1nnc([N+](=O)[O-])n1)=N\NC(=O)c1ccccc1,?,11µM*,i,i,-49%,?
COc1ccccc1C1NC(=O)c2n[nH]c(-c3cccs3)c21 (centres undefined),·,-26%,i,i,-15%,·
O=C1C(=Cc2ccccc2[N+](=O)[O-])Cc2ccccc21,?,13µM*,i,?,18µM*,?
O=C(Nc1ccc(F)cc1)c1ccc(-n2cnnc2)cc1,·,4%,i,i,-46%,·
CCc1ccc(C(=O)NC(=S)Nc2ccc(N3CCOCC3)cc2)cc1,-6%,-10%,i,18µM*,-22%,-29%
COc1ccc(C)cc1Nc1c2c(nc3ccccc13)CCC2,?,7.9µM*,0.65µM*,2.9µM*,-17%,1.2µM*
COC(=O)C1=C(C)NC2=C(C(=O)c3ccccc32)C1c1cccc(OC)c1 (centres undefined),13%,3%,i,i,-1%,-1%
CC1(C)C(=O)C=C(N2CCCCC2)c2ccccc21,-2%,-16%,i,i,-21%,-6%
CCN(CC)CCCN(C(=O)c1ccc(Br)cc1)c1nc(-c2ccc(OC)cc2)cs1,?,?,?,?,-62%,?
CCC1=Nc2cc(C(=O)NC3CCCC3)ccc2Sc2ccc(Br)cc21,·,?,·,·,-8%,·
Cc1nn(C)c(C(=O)Sc2cccc(Cl)c2)c1[N+](=O)[O-],-9%,-21%,i,i,-60%,-18%
CCCCC12CN3CC(C)(CN(C1)C3c1ccc(OCc3ccccc3)cc1)C2=O (centres undefined),·,-6%,i,i,-1%,·
